# The campaign covered roughly 420,000 compounds. About 50,000 (12%) were called active. About 26% were inconclusive and are not listed. This is one part of a sample in which actives are shown more often than they occur. Calls follow the shape of the dose curve; as a rule, active = well fitted inhibition curve with a large enough effect; inconclusive = small, poorly fitted or top-dose-only effect; inactive = flat fitted curve, though single readings scatter.
# Assay: qHTS for Inhibitors of human tyrosyl-DNA phosphodiesterase 1 (TDP1): qHTS in cells in presence of CPT; also: nearly all actives have a fitted effect of over 55% in size
# Conditions: chicken DT40 Tdp1-/-;hTDP1 cells + 20 nM CPT, ATP luminescence, 48 h; series mostly up to 46.2 µM; activity change, negative = growth inhibition: at the top concentration
# How it was run: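 Chicken DT40 Tdp1-/- cells complemented with human TDP1, 400 cells/well, exposed to compounds plus 20 nM camptothecin for at least 48 h at 37 C; viability read as ATP content by CellTiter-Glo luminescence.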
# % is scaled to controls: 0 for no effect and ±100 for the full control effect; potency is read from the fitted curve at half-maximal effect.
SMILES,"activity change, negative = growth inhibition",Potency
COCCNC(=O)c1ccc(N2CCC3(CC2)OCCO3)c([N+](=O)[O-])c1,-2.95% (inactive),–
Cc1cc(C)n(CCNCc2c(C(=O)N3C[C@@H](C)O[C@@H](C)C3)nc3ccc(Cl)cn23)n1,7.87% (inactive),–
O=C(Nc1ccc(F)c([N+](=O)[O-])c1)C1CCCO1 (stereo unspecified),-10.5% (inactive),–
C[C@@H]1CN([C@@H](C)CO)C(=O)c2cc(NC(=O)C3CC3)ccc2O[C@H]1CN(C)C,-17.6% (inactive),–
Cc1ccc(NC(=O)c2csc3c2CCCC3)cc1,-0.361% (inactive),–
CCN1CCN(C(=O)C2CCCN(S(=O)(=O)c3ccc(OC)c(OC)c3)C2)CC1 (stereo unspecified),-12.4% (inactive),–
COc1cc(COCC(O)CN2CCN(Cc3ccc4c(c3)OCO4)CC2)cc(OC)c1OC (stereo unspecified),-5.21% (inactive),–
O=C(O)c1ccc2c(=O)n3c(nc2c1)/C(=C/c1ccc(Cl)c([N+](=O)[O-])c1)CC3,–,inactive
O=C(Nc1cccnc1)c1cc(Cl)ccc1Cl,-4.97% (inactive),–
COc1cccc(CC(=O)OCC(=O)NCc2ccc3c(c2)OCO3)c1,-6.33% (inactive),–
O=C(Cc1csc(Nc2nc(=S)[nH]c3ccccc23)n1)NCCCN1CCN(c2cccc(Cl)c2)CC1,–,16.4 µM (active)
Nc1cccc(-c2cncc(N3CCN(Cc4ccccn4)CC3)n2)c1,-23.8% (inactive),–
CCOc1ccc(CCNC(=O)COC(=O)c2ccc(C)c(S(=O)(=O)N3CCOCC3)c2)cc1OCC,-1.47% (inactive),–
COc1ccc(CCNC(=O)CN(C)S(=O)(=O)c2ccc3nc(C)sc3c2)cc1OC,-27.7% (inactive),–
CCC(C)NCCOCCOc1ccc(Br)cc1C (stereo unspecified),–,14.6 µM (active)
COc1ccc(-n2c(C)cc(C(=O)CN3C(=O)NC4(CCc5ccccc54)C3=O)c2C)cc1 (stereo unspecified),–,14.6 µM (active)
COc1ccc(CNC(=O)C(C)n2nc(C)c3c(C)n(-c4ccccc4)nc3c2=O)c(OC)c1 (stereo unspecified),–,16.4 µM (active)
Cc1ccc2nc(Nc3ccccc3O)nc(-c3ccccc3)c2c1,-22.7% (inactive),–
CCN(CC)CCn1c2c(c(SCC(=O)Nc3ccc(C(C)C)cc3)nc1=O)CCC2,-2.66% (inactive),–
COCCN1C(=O)N[C@@H](CCc2ccccc2)[C@H](C(C)=O)[C@H]1C,-26.2% (inactive),–
CCN(CC)CCCSc1nc2ccccc2s1,18.1% (inactive),–
O=C(Cn1cc(C(F)(F)F)ccc1=O)N/N=C/c1ccc(Cl)cc1Cl,-30% (inactive),–
COc1ccc(C)cc1S(=O)(=O)N(CC(=O)Nc1cccc([N+](=O)[O-])c1)c1ccc(C)cc1,–,18.4 µM (active)
COc1ccc(NC(=O)NC(C)c2c(-n3cccc3)sc(C)c2C)cc1OC (stereo unspecified),–,16.4 µM (active)
Cc1c(CN2CCC(C)CC2)c(=O)n(-c2ccccc2)n1C,-3.32% (inactive),–
O=C(COC(=O)Cc1ccc(Br)cc1)Nc1ccc(N2CCOCC2)cc1,-13% (inactive),–

SMILES,"activity change, negative = growth inhibition",Potency
CCOc1ccccc1NC(=O)CN1CCN(S(=O)(=O)c2ccc(Br)cc2)CC1,-28.6% (inactive),–
COc1ccc(N2CCN(C3=NS(=O)(=O)C(c4cccc(Br)c4)=C3C)CC2)cc1,-29.2% (inactive),–
Cc1ccc2nc(SCC(=O)N3CCN(c4ccccc4)CC3)nc(=O)n2c1,-25.1% (inactive),–
Oc1c(Cl)cc(Cl)cc1/C=N/c1ncn[nH]1,-23.1% (inactive),–
COc1ccc(CCn2ccc(O)c(Cc3ccc(Cl)cc3Cl)c2=O)cc1OC,3.26% (inactive),–
Cc1cc(-c2ccc(S(=O)(=O)N3CCc4ccccc4C3)s2)on1,-7.71% (inactive),–
O=C1C=CN2CCCC2CC1 (stereo unspecified),–,16.4 µM (active)
CC(=O)Nc1ccc(S(=O)(=O)N2CCCC2C(=O)O)cc1 (stereo unspecified),6.9% (inactive),–
CCOC(=O)C1CCCN(C(=O)Cn2ncc3c(C)n(Cc4ccc(F)cc4)c(C)c3c2=O)C1 (stereo unspecified),–,14.6 µM (active)
O=C(CCC(=O)c1cccs1)Nc1nc2ccccc2s1,-6.62% (inactive),–
COc1ccccc1C(=O)Nn1cnnc1,21.2% (inactive),–
COc1ccc(Cl)cc1NC(=O)CN(C)C(=O)c1ccc2n[nH]nc2c1,2.23% (inactive),–
COc1cccc(N2CCN(c3ccc4nnc(CCC(=O)N5CCN(C)CC5)n4n3)CC2)c1,-12.6% (inactive),–
COCc1cc(=O)oc2cc(NS(=O)(=O)c3ccc(C)cc3)ccc12,-6.27% (inactive),–
CN(C)CCCN(C(=O)c1ccc(S(=O)(=O)N2CCCCCC2)cc1)c1nc2ccc(Br)cc2s1,–,11.6 µM (active)
Cc1nc2cc(NC(=O)NCc3ccccc3)ccc2o1,-25.7% (inactive),–
COC(=O)CC1Oc2ccccc2-n2cc(-c3ccccc3)nc21 (stereo unspecified),–,14.6 µM (active)
O=C1NC[C@H](CCCCN2C[C@H](Cc3ccccc3)N(Cc3ccccc3)C(=O)C2=O)N(CCc2ccc(O)cc2)C1=O,7.35% (inactive),–
COC(=O)c1ccc(CSc2nc3ccccc3c(=O)n2-c2cccc(OC)c2)o1,–,20.6 µM (active)
N#CC1=C(N)Oc2c(sc3ccccc23)C1c1ccco1 (stereo unspecified),–,7.31 µM (active)
CC(=O)Nc1ccc(OCC(=O)NCc2ccc(C)cc2)cc1,1.79% (inactive),–
CCOc1ccc(NC(=O)CN(C)CC(=O)NC(C)c2ccccc2)cc1OCC (stereo unspecified),-9.01% (inactive),–
Cc1ccc(C)c(OCCC(=O)OCC(=O)c2ccc3c(c2)NC(=O)CO3)c1,-8.45% (inactive),–
C=CCn1c(CCNC(=O)c2cccs2)n[nH]c1=S,-7.48% (inactive),–
CC1=C(C(N)=O)C(c2ccc(F)cc2)n2nc(CCCO)nc2N1 (stereo unspecified),4.64% (inactive),–
